The values below come from publication PMC11006913.

Numbering of substitutions follows the chain as printed.

Test in all cases: PBM; 200 nM protein, PBS
Conditions in all cases: dsDNA, one strand shown

In experiment [1] the target is T1, VENTX (Homo sapiens, UniProt O95231 78-163, R121Q).
T1 sequence: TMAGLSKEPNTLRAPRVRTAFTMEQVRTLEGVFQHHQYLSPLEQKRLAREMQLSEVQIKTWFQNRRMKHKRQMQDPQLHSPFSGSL

Experiment [2] addresses HOXA4 (Homo sapiens, UniProt Q00056 201-287, W262R).
Experiment [3] concerns the target T2, VENTX (Homo sapiens, UniProt O95231 78-163).
T2 sequence: T1 sequence with Q44R

Experiment [4] has as its target T3, VENTX (Homo sapiens, UniProt O95231 78-163, Y115F).
T3 sequence: T1 sequence with Y38F, Q44R

Experiment [5] has as its target HOXA2 (Homo sapiens, UniProt O43364 129-215, R185T).
Experiment [6] has as its target HOXA4 (Homo sapiens, UniProt Q00056 201-287, R217L).
The target in experiment [7] is T4, NKX2-6 (Homo sapiens, UniProt A6NCS4 118-204, R150C).
T4 sequence: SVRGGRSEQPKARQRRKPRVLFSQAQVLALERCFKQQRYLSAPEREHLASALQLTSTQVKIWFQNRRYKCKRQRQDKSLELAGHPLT

Experiment [8] has as its target MSX2 (Homo sapiens, UniProt P35548 130-214, R199I).
Experiment [9] has as its target HOXA2 (Homo sapiens, UniProt O43364 129-215, R185K).
The target of experiment [10] is HOXA4 (Homo sapiens, UniProt Q00056 201-287).
The target in experiment [11] is MSX2 (Homo sapiens, UniProt P35548 130-214).
The target of experiment [12] is PROP1 (Homo sapiens, UniProt O75360 56-141).
Experiment [13] deals with PROP1 (Homo sapiens, UniProt O75360 56-141, R99H).
The target of experiment [14] is VAX1 (Homo sapiens, UniProt Q5SQQ9 86-172).
Experiment [15] has as its target PROP1 (Homo sapiens, UniProt O75360 56-141, F88S).
Experiment [16] has as its target MSX2 (Homo sapiens, UniProt P35548 130-214, F161Y).
The target of experiment [17] is VAX1 (Homo sapiens, UniProt Q5SQQ9 86-172, T142I).
In experiment [18] the target is HOXA2 (Homo sapiens, UniProt O43364 129-215, Y150S).
The target of experiment [19] is HOXA4 (Homo sapiens, UniProt Q00056 201-287, W262F).
The target in experiment [20] is HOXA2 (Homo sapiens, UniProt O43364 129-215).
For experiment [21], the target named is VAX1 (Homo sapiens, UniProt Q5SQQ9 86-172, K157R).
Experiment [22] addresses HOXB9 (Homo sapiens, UniProt P17482 171-250, T197M).
Experiment [23] addresses ALX4 (Homo sapiens, UniProt Q9H161 200-286).
Experiment [24] concerns the target ALX4 (Homo sapiens, UniProt Q9H161 200-286, Q225E).
The target in experiment [25] is HOXB9 (Homo sapiens, UniProt P17482 171-250).
Experiment [26] has as its target HOXB9 (Homo sapiens, UniProt P17482 171-250, R186Q).
Experiment [27] deals with HOXC9 (Homo sapiens, UniProt P31274 178-260, K195R).
Experiment [28] deals with HOXC9 (Homo sapiens, UniProt P31274 178-260).
Experiment [29] deals with HOXC9 (Homo sapiens, UniProt P31274 178-260, R193K).
Experiment [30] concerns the target HOXC9 (Homo sapiens, UniProt P31274 178-260, R222W).
In experiment [31] the target is HOXD13 (Homo sapiens, UniProt P35453 263-343, T313R).
The target of experiment [32] is T5, NKX2-6 (Homo sapiens, UniProt A6NCS4 118-204).
T5 sequence: T4 sequence with C33R

Experiment [33] deals with HOXD13 (Homo sapiens, UniProt P35453 263-343).
In experiment [34] the target is HOXD13 (Homo sapiens, UniProt P35453 263-343, T313A).
The target of experiment [35] is T6, NKX2-6 (Homo sapiens, UniProt A6NCS4 118-204, F151L).
T6 sequence: T4 sequence with C33R, F34L

Sequence of VAX1 (Homo sapiens, UniProt Q5SQQ9 86-172, T142I) (Q5SQQ9 86-172 T142I): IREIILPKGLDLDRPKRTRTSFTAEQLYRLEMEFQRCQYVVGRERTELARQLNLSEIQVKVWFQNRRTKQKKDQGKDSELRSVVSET
Sequence of HOXA2 (Homo sapiens, UniProt O43364 129-215, R185K) (O43364 129-215 R185K): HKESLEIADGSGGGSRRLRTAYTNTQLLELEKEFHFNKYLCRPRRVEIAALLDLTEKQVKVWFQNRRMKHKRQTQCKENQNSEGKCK
Sequence of HOXA2 (Homo sapiens, UniProt O43364 129-215, R185T) (O43364 129-215 R185T): as the sequence (O43364 129-215 R185K) above, with K57T counted along it
Sequence of HOXA4 (Homo sapiens, UniProt Q00056 201-287, W262F) (Q00056 201-287 W262F): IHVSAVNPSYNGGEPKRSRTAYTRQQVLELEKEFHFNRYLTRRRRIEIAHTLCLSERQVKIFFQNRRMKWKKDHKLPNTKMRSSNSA
Sequence of HOXA4 (Homo sapiens, UniProt Q00056 201-287, R217L) (Q00056 201-287 R217L): as the sequence (Q00056 201-287 W262F) above, with R17L, F62W counted along it
Sequence of VAX1 (Homo sapiens, UniProt Q5SQQ9 86-172) (Q5SQQ9 86-172): as the sequence (Q5SQQ9 86-172 T142I) above, with I57T counted along it
Sequence of HOXA2 (Homo sapiens, UniProt O43364 129-215, Y150S) (O43364 129-215 Y150S): as the sequence (O43364 129-215 R185K) above, with Y22S, K57R counted along it
Sequence of HOXA4 (Homo sapiens, UniProt Q00056 201-287, W262R) (Q00056 201-287 W262R): as the sequence (Q00056 201-287 W262F) above, with F62R counted along it
Sequence of VAX1 (Homo sapiens, UniProt Q5SQQ9 86-172, K157R) (Q5SQQ9 86-172 K157R): as the sequence (Q5SQQ9 86-172 T142I) above, with I57T, K72R counted along it
Sequence of HOXA4 (Homo sapiens, UniProt Q00056 201-287) (Q00056 201-287): as the sequence (Q00056 201-287 W262F) above, with F62W counted along it
Sequence of HOXA2 (Homo sapiens, UniProt O43364 129-215) (O43364 129-215): as the sequence (O43364 129-215 R185K) above, with K57R counted along it
Sequence of HOXD13 (Homo sapiens, UniProt P35453 263-343, T313A) (P35453 263-343 T313A): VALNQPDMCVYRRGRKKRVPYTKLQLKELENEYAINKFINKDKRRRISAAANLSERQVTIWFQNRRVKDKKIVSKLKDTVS
Sequence of HOXB9 (Homo sapiens, UniProt P17482 171-250) (P17482 171-250): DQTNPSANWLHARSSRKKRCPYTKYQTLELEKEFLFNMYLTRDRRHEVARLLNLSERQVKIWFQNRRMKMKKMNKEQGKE
Sequence of PROP1 (Homo sapiens, UniProt O75360 56-141, F88S) (O75360 56-141 F88S): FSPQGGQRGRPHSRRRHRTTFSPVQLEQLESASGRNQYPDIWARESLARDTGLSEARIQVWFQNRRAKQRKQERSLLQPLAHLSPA
Sequence of PROP1 (Homo sapiens, UniProt O75360 56-141, R99H) (O75360 56-141 R99H): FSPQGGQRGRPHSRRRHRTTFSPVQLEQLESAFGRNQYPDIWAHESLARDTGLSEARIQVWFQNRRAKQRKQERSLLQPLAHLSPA
Sequence of HOXC9 (Homo sapiens, UniProt P31274 178-260) (P31274 178-260): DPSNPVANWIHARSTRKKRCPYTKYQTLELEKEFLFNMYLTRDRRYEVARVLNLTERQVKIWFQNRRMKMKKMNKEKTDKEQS
Sequence of ALX4 (Homo sapiens, UniProt Q9H161 200-286, Q225E) (Q9H161 200-286 Q225E): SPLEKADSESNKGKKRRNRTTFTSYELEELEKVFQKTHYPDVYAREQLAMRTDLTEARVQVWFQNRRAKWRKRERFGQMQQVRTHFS
Sequence of ALX4 (Homo sapiens, UniProt Q9H161 200-286) (Q9H161 200-286): as the sequence (Q9H161 200-286 Q225E) above, with E26Q counted along it
Sequence of HOXD13 (Homo sapiens, UniProt P35453 263-343, T313R) (P35453 263-343 T313R): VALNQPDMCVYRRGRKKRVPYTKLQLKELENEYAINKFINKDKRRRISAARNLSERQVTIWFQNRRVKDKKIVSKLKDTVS
Sequence of MSX2 (Homo sapiens, UniProt P35548 130-214) (P35548 130-214): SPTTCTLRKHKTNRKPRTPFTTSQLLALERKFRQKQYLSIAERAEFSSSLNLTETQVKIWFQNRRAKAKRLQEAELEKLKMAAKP
Sequence of HOXB9 (Homo sapiens, UniProt P17482 171-250, R186Q) (P17482 171-250 R186Q): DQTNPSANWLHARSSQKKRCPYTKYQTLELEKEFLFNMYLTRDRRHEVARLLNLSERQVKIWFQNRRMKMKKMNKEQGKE
Sequence of HOXC9 (Homo sapiens, UniProt P31274 178-260, R193K) (P31274 178-260 R193K): as the sequence (P31274 178-260) above, with R16K counted along it
Sequence of HOXC9 (Homo sapiens, UniProt P31274 178-260, R222W) (P31274 178-260 R222W): as the sequence (P31274 178-260) above, with R45W counted along it
Sequence of HOXC9 (Homo sapiens, UniProt P31274 178-260, K195R) (P31274 178-260 K195R): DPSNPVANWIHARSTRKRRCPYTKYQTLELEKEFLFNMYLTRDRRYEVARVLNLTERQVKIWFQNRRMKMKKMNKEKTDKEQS
Sequence of PROP1 (Homo sapiens, UniProt O75360 56-141) (O75360 56-141): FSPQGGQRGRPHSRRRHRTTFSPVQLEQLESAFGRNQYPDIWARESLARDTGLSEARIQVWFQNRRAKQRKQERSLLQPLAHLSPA
Sequence of MSX2 (Homo sapiens, UniProt P35548 130-214, R199I) (P35548 130-214 R199I): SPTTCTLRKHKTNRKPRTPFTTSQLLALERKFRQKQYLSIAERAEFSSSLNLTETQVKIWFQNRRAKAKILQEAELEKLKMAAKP
Sequence of MSX2 (Homo sapiens, UniProt P35548 130-214, F161Y) (P35548 130-214 F161Y): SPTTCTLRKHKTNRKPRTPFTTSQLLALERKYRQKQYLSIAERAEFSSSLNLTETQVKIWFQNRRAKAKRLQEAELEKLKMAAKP
Sequence of HOXD13 (Homo sapiens, UniProt P35453 263-343) (P35453 263-343): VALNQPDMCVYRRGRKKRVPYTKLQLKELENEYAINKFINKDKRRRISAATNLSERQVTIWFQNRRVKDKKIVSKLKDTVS
Sequence of HOXB9 (Homo sapiens, UniProt P17482 171-250, T197M) (P17482 171-250 T197M): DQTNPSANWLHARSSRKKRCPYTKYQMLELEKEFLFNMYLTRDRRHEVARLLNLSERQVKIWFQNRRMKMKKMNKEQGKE

In the case of GCCAGGGC, the binding signal is 7.76 upbm affinity estimate (log intensity, higher = more binding, comparable within an allelic series) in the experiment with VENTX [1]; 9.77 upbm affinity estimate (log intensity, higher = more binding, comparable within an allelic series) in the experiment with HOXA4 [2]; 7.69 upbm affinity estimate (log intensity, higher = more binding, comparable within an allelic series) with VENTX [3]; 7.85 upbm affinity estimate (log intensity, higher = more binding, comparable within an allelic series) in the experiment with VENTX [4]; 6.87 upbm affinity estimate (log intensity, higher = more binding, comparable within an allelic series) with HOXA2 [5]; 9.77 upbm affinity estimate (log intensity, higher = more binding, comparable within an allelic series) with HOXA4 [6]. Also, the binding signal with NKX2-6 [7] was 9.13 upbm affinity estimate (log intensity, higher = more binding, comparable within an allelic series); with MSX2 [8] it was 9.52 upbm affinity estimate (log intensity, higher = more binding, comparable within an allelic series); with HOXA2 [9], 10.3 upbm affinity estimate (log intensity, higher = more binding, comparable within an allelic series); with HOXA4 [10], 9.7 upbm affinity estimate (log intensity, higher = more binding, comparable within an allelic series); with MSX2 [11] it was 9.44 upbm affinity estimate (log intensity, higher = more binding, comparable within an allelic series); in the experiment with PROP1 [12], 6.61 upbm affinity estimate (log intensity, higher = more binding, comparable within an allelic series). In addition, the binding signal was 6.73 upbm affinity estimate (log intensity, higher = more binding, comparable within an allelic series) with PROP1 [13]; 7.25 upbm affinity estimate (log intensity, higher = more binding, comparable within an allelic series) in the experiment with VAX1 [14]; 6.44 upbm affinity estimate (log intensity, higher = more binding, comparable within an allelic series) with PROP1 [15]; 9.44 upbm affinity estimate (log intensity, higher = more binding, comparable within an allelic series) with MSX2 [16]; 7.16 upbm affinity estimate (log intensity, higher = more binding, comparable within an allelic series) with VAX1 [17]; 10.4 upbm affinity estimate (log intensity, higher = more binding, comparable within an allelic series) with HOXA2 [18]. Besides, the binding signal was 9.81 upbm affinity estimate (log intensity, higher = more binding, comparable within an allelic series) in the experiment with HOXA4 [19]; 6.74 upbm affinity estimate (log intensity, higher = more binding, comparable within an allelic series) with HOXA2 [20]; 7.15 upbm affinity estimate (log intensity, higher = more binding, comparable within an allelic series) with VAX1 [21].
Regarding CACGGGGG, the binding signal with VENTX [1] is 7.84 upbm affinity estimate (log intensity, higher = more binding, comparable within an allelic series); with HOXB9 [22] it was 8.4 upbm affinity estimate (log intensity, higher = more binding, comparable within an allelic series); in the experiment with VENTX [3], 7.81 upbm affinity estimate (log intensity, higher = more binding, comparable within an allelic series); with ALX4 [23], 7.67 upbm affinity estimate (log intensity, higher = more binding, comparable within an allelic series); with VENTX [4], 7.86 upbm affinity estimate (log intensity, higher = more binding, comparable within an allelic series); with ALX4 [24], 7.96 upbm affinity estimate (log intensity, higher = more binding, comparable within an allelic series). Further, the binding signal is 7.01 upbm affinity estimate (log intensity, higher = more binding, comparable within an allelic series) with HOXA2 [5]; 8.3 upbm affinity estimate (log intensity, higher = more binding, comparable within an allelic series) in the experiment with HOXB9 [25]; 10.1 upbm affinity estimate (log intensity, higher = more binding, comparable within an allelic series) with HOXA2 [9]; 7.17 upbm affinity estimate (log intensity, higher = more binding, comparable within an allelic series) with VAX1 [14]; 8.26 upbm affinity estimate (log intensity, higher = more binding, comparable within an allelic series) with HOXB9 [26]; 7.14 upbm affinity estimate (log intensity, higher = more binding, comparable within an allelic series) with VAX1 [17]. The binding signal with HOXA2 [18] is 10.4 upbm affinity estimate (log intensity, higher = more binding, comparable within an allelic series); with HOXA2 [20], 7.04 upbm affinity estimate (log intensity, higher = more binding, comparable within an allelic series); with VAX1 [21], 7.08 upbm affinity estimate (log intensity, higher = more binding, comparable within an allelic series).
As to CGATTAAA, in the experiment with VENTX [1], the binding signal is 10.7 upbm affinity estimate (log intensity, higher = more binding, comparable within an allelic series).
Consider CTGGGACC, for which the binding signal was 8.08 upbm affinity estimate (log intensity, higher = more binding, comparable within an allelic series) with VENTX [1]; 9.45 upbm affinity estimate (log intensity, higher = more binding, comparable within an allelic series) with HOXC9 [27]; 8.05 upbm affinity estimate (log intensity, higher = more binding, comparable within an allelic series) in the experiment with VENTX [3]; 8.06 upbm affinity estimate (log intensity, higher = more binding, comparable within an allelic series) in the experiment with VENTX [4]; 9.59 upbm affinity estimate (log intensity, higher = more binding, comparable within an allelic series) in the experiment with HOXC9 [28]; 9.43 upbm affinity estimate (log intensity, higher = more binding, comparable within an allelic series) in the experiment with HOXC9 [29]. Besides, the binding signal in the experiment with HOXC9 [30] is 9.65 upbm affinity estimate (log intensity, higher = more binding, comparable within an allelic series).
Turning to ACTCGTTA, in the experiment with VENTX [1], the binding signal is 9.91 upbm affinity estimate (log intensity, higher = more binding, comparable within an allelic series).
As for CCCCCTGC, the binding signal was 8.15 upbm affinity estimate (log intensity, higher = more binding, comparable within an allelic series) with VENTX [1]; 9.55 upbm affinity estimate (log intensity, higher = more binding, comparable within an allelic series) in the experiment with HOXA4 [2]; 8.15 upbm affinity estimate (log intensity, higher = more binding, comparable within an allelic series) with VENTX [3]; 8.11 upbm affinity estimate (log intensity, higher = more binding, comparable within an allelic series) in the experiment with VENTX [4]; 9.45 upbm affinity estimate (log intensity, higher = more binding, comparable within an allelic series) with HOXA4 [6]; 9.12 upbm affinity estimate (log intensity, higher = more binding, comparable within an allelic series) with HOXD13 [31]. For the same sequence, the binding signal with NKX2-6 [32] is 8.96 upbm affinity estimate (log intensity, higher = more binding, comparable within an allelic series); with HOXD13 [33] it was 9.26 upbm affinity estimate (log intensity, higher = more binding, comparable within an allelic series); in the experiment with HOXA4 [10], 9.54 upbm affinity estimate (log intensity, higher = more binding, comparable within an allelic series); with HOXD13 [34] it was 9.34 upbm affinity estimate (log intensity, higher = more binding, comparable within an allelic series); with NKX2-6 [35] it was 8.92 upbm affinity estimate (log intensity, higher = more binding, comparable within an allelic series); with HOXA4 [19], 9.59 upbm affinity estimate (log intensity, higher = more binding, comparable within an allelic series).
